Shown are actives, neighbours in structure and some others; about 20% of the full set was active somewhere.
Pf growth 96h: inhibits malaria parasite growth, 96 h. P. falciparum luciferase reporter growth, 96 h. Potency, µM (titrated, usually from 28.7 µM), for the others: at the top dose activity change, negative = inhibition, usual class: inhibitors. 320,000 tested, 6.9% active; note: potency is the fitted concentration of half-maximal effect; % is set by controls: 0 for no effect and ±100 for the full control effect
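Cell-based qHTS: luciferase-tagged P. falciparum in erythrocytes (2% hematocrit, 0.05% parasitemia final) incubated with compounds for 96 hours, 37 C, 5% CO2; luciferase detection reagent then added and luminescence measured.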
HCMV antiviral: human cytomegalovirus inhibition. HFF cells, HCMV-luciferase reporter, 72 h; stronger effect = lower value. activity change, negative = inhibition, % at 57.5 µM. 410,000 tested, 4.5% active. AID 1259415; in the data active = activity change below about -60%; inconclusive = no clear call, values can overlap the other calls; inactive = above about -39%; note: % is set by controls: 0 for no effect and ±100 for the full control effect
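Two compound doses tested in HFFs infected with HCMV-luciferase, MOI 1 PFU/cell, 72 h at 37C. Lysate luminescence read with OneGlo; data normalized against buffer-only and 10uM Salinomycin inhibitor controls.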
Cycloheximide cs: affects cycloheximide protein synthesis inhibition readout, counter-screen; max response, %; 300,000 tested, 12% active; cell reporter, cycloheximide protein synthesis inhibition counterscreen; in the data active = max response mostly above about 13%, no sharp cut-off; inactive = mostly below about 14%; note: read at 38.3 µM for the half of the compounds with a filed dose; 0% is about no effect
Shiga inhibitor: blocks Shiga toxin action in Vero cells; Vero cells, Shiga toxin protein synthesis inhibition reporter; inhibition, % at 38.7 µM; 290,000 tested, 9.2% active; in the data active = inhibition mostly above about 28%, no sharp cut-off; inactive = mostly below about 43%; note: 0% is about no effect
Pf growth 48h: P. falciparum growth inhibition at 48 hours (one generation) | P. falciparum luciferase growth in erythrocytes, 48 h | 310,000 tested, 5.9% active | Potency, µM (series often up to 28.7 µM), without a hit: at the highest dose activity change, negative = inhibition, usual class: inhibitors; note: potency is the fitted concentration of half-maximal effect; % is set by controls: 0 for no effect and ±100 for the full control effect
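Firefly luciferase activity from engineered P. falciparum reports growth; inhibitors lower the luminescent signal. Cultures contained 2% hematocrit erythrocytes at 0.1% final parasitemia.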
* hit, by the source's call; i = inactive; ? = inconclusive; . = no result shown; [ ] = remark or other dose. Unless noted, calls come from the whole dose curve; as a rule, active = well fitted inhibition curve with a large enough effect; inconclusive = small, poorly fitted or top-dose-only effect, or another doubt; inactive = no such curve, though single readings can be large or run the other way.

SMILES | Pf growth 96h | HCMV antiviral | Cycloheximide cs | Shiga inhibitor | Pf growth 48h
Cc1cc(Br)cc(Br)c1OCC(=O)NNC(=O)c1ccoc1C | 21.2% | -6.9 | -2.8 | -20.1 | 22.9%
O=C(CCN1CCC(c2ccccc2)C1)c1cccs1 (centres undefined) | ? | ? | 0.5 | 2.8 | -2.1%
CCCS(=O)(=O)NC(=O)C1(C)CCCN(C(=O)c2cc(F)cc(F)c2)C1 (centres undefined) | . | -9.9 | . | . | .
O=C(Cn1cnc(S(=O)(=O)N2CCCC2)c1)Nc1cccc(Br)c1 | 11.7µM* | ? | -3.8 | -2.3 | 12.9%
CCCn1c(NC(=O)C2CCN(C(=O)c3ccc(F)cc3)CC2)nc2ccccc21 | ? | -3.4 | 2.8 | -21.5 | ?
Cc1cc(Nc2cccc(C)c2C)n2cnnc2n1 | . | 12.0 | . | . | .
Cc1cc(C)n(-c2nc(C)c(C)c(=O)n2CC(=O)Nc2ccc([N+](=O)[O-])cc2)n1 | . | 65.3 | . | . | .
O=C(NC1CCCCCC1)c1cc2ccccc2oc1=O | 133.2% | 46.8 | 42.6* | 43.3* | 293.4%
COc1ccc(N(CC(=O)Nc2ccc(S(=O)(=O)N3CCOCC3)cc2)S(=O)(=O)c2ccc(F)cc2)cc1 | -1.1% | -5.9 | -1.8 | 3.2 | 13.1µM*
O=C1NC[C@@H](CCCCN2C[C@H](Cc3ccc(O)cc3)N(CCC3CCCCC3)C(=O)C2=O)N(Cc2ccccc2)C1=O | . | -34.5 | . | . | .
COc1ccccc1N1CCN(C(=O)CSc2ncccc2-c2nc3ccccc3[nH]2)CC1 | -12.6% | ? | 21.4* | 14.5 | .
CC1CCCCC1NC(=S)NC(=O)c1sc2ccccc2c1Cl (centres undefined) | ? | -11.0 | 12.2* | -6.7 | ?
NNC(=O)c1nc[nH]c1C(=O)Nc1ccccc1 | 10.4µM* | 20.1 | 13.8* | 22.4* | 24.9%
CCc1ccc(/C(C)=N/NC(=O)c2ccccn2)cc1 | ? | 14.0 | 20.7* | 45.9 | 74.6%
CCN(Cc1ccccc1)C(=O)c1nn(-c2ccc(OC)cc2)c(=O)c2c1c1ccccc1n2C | -13.5% | ? | 11.8 | -6.3 | ?
CC(C)COC(=O)c1ccc(N)cc1 | 21.8% | . | . | . | 27.8%
Cc1ccc(S(=O)(=O)NNC(=S)NCC2CCCO2)cc1 (centres undefined) | 20.7% | 20.3 | -5.3 | -11.5 | 22.2%
O=C(c1ccccc1)c1ccc2nc(Nc3cc(Cl)ccc3O)c3nncn3c2c1 | . | 0.0 | . | . | .
O=C1C=C(NNC(=O)c2ccncc2)CC(c2ccccc2)C1 (centres undefined) | ? | ? | 9.2 | 3.6 | ?
CCOc1cc(CNC(=O)c2ccc3nc(CCc4ccccc4)oc3c2)ccc1OC | . | -1.0 | . | . | .
CCOc1ccc(S(=O)(=O)N2CCOCC2)cc1[N+](=O)[O-] | -0.1% | -16.5 | -5.1 | -2.9 | 38.1%
Clc1ccc(-c2csc(N3CCOCC3)n2)cc1 | i | 0.4 | 47.2* | 56.4* | i
O=C(NCc1ccccc1)C1CCN(S(=O)(=O)Cc2ccccc2)CC1 | . | 9.6 | . | . | .
CCOC(=O)[C@]12Cc3cc(C)ccc3[C@H]1N(C)C(=O)c1cc(OC)ccc12 | . | -109.2* | . | . | .
Cc1ccc(N/C=C2\CCCCC2=O)c(C)c1 | -6.3% | -16.2 | -2.6 | 1.2 | 11.1%
SMILES | Pf growth 96h | HCMV antiviral | Cycloheximide cs | Shiga inhibitor | Pf growth 48h
COc1ccc(CNC(=O)CSc2nc3ccc(C)cc3[nH]2)cc1 | 17.3% | -33.6 | 26.2* | 30.2 | 32.7%
CC(=O)c1c(C)[nH]c(C(=O)Nc2cccc(C#N)c2)c1C | ? | 49.1 | 1.4 | 51.9 | ?
CCc1c(C)nc2nc(-c3ccccc3)nn2c1NCc1ccc(C)cc1 | . | -39.5 | . | . | .
CCn1c(NC(=O)c2ccccc2)nc2ccccc21 | 10.4µM* | 51.6 | 30.6* | 86.4* | 11.7µM*
COc1ccc(NS(=O)(=O)c2cccc(C(=O)NNC(=O)c3ccc(=O)[nH]c3)c2)cc1 | -10.8% | -1.1 | . | . | -12.2%
CCOc1cnn(-c2ccccc2)c(=O)c1Cl | 9.3% | -5.1 | 8.2 | 10.0 | .
NC12CC3CC(C1)CC(CC(=O)O)(C3)C2 | 4.4% | -21.6 | 4.6 | -4.9 | -0.5%
CC1CN(S(=O)(=O)c2cccc(-c3cn4cccnc4n3)c2)CC(C)O1 (centres undefined) | 3.7% | . | 7.5 | -13.0 | 7.38µM*
Cc1ccc(CS(=O)(=O)c2ncc(Cl)c(C(=O)Nc3nnc(C(C)C)s3)n2)cc1 | ? | -97.5* | 52.5* | 75.0* | 20.5%
CCOc1cc(NC(=O)c2ccco2)c(OCC)cc1NC(=O)Cc1cccc(OC)c1 | 1.1% | -33.2 | -4.3 | -4.3 | 4.65µM*
Cc1csc(NC(=O)Cc2ccccc2Cl)n1 | 160.0% | 5.0 | 39.8* | 110.3* | 45.6%
